# Screening results deposited in PubChem BioAssay by several laboratories.
# TROY NFkB inh: inhibitors of TROY-dependent NF-kB signaling; Q293 LMP1-TROYcd NF-kB luciferase reporter, 4 h; inhibition, % at 10 µM; actives 0.98% (n = 360,000);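 active means compounds whose plate-normalised and pattern-corrected inhibition of the luciferase reporter signal at the single screening dose is 50% or more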
# TWEAK-Fn14 inh: blocks TWEAK-Fn14 interaction in a reporter cell assay. TWEAK-stimulated Fn14 reporter cells, luciferase luminescence, 8 h. inhibition, % at 10 µM. actives 2% (n = 360,000). AID 1159606; in the data active means inhibition above about 50%
# CF NFkB block: inhibitors of cystic fibrosis induced NF-kB. KKLEB NF-kB-GFP reporter, PAF-induced, GFP fluorescence overnight. inhibition, % at 5 µM. actives 0.86% (n = 360,000). AID 588850;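 active means at least 50% inhibition at 5 µM, scaled per plate between neutral and stimulator controls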;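 further: PAF is a Pseudomonas aeruginosa culture filtrate used as stimulus; plate controls were PAF-stimulated DMSO wells for no effect and unstimulated DMSO wells for full effect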
# LGR2 inh: blocks bursicon-induced cAMP signaling via Drosophila LGR2; HEK293 LGR2, CRE-luciferase, bursicon-stimulated, 4 h; inhibition, % at 9.99 µM; actives 0.35% (n = 380,000);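 active means drop in luminescence signal, shown as inhibition above about 50% in the replicate tests, limit read from the data, passing the limit was not always enough; inconclusive means probably only some replicates passing the limit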;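 further: agonist challenge used bursicon conditioned medium at about half maximal strength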
# EWS-Fli inh: EWS/Fli transcriptional activity inhibition; A673 NR0B1-luciferase reporter, viability-normalised; inhibition, % at 12.6 µM; actives 0.67% (n = 350,000); AID 651661;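 active means mean inhibition of at least 50% after viability correction, with every replicate also passing that limit; inconclusive means mean reaches 50% but only one of two replicates passes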;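 further: firefly luciferase signal divided by Alamar Blue viability fluorescence both relative to DMSO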
# KKLEB tox: reduces viability of KKLEB cystic fibrosis airway cells. KKLEB CF airway cells viability, ATPlite luminescence, overnight; hits give low values; cells stimulated with P. aeruginosa culture filtrate. actives 0.36% (n = 360,000). activity change (cytotoxicity), % at 5 µM;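 active means corrected activity change at or below -50% at 5 µM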
# Numbers without * were called inactive; ? = inconclusive; nt = no result given. The list is not random: actives were taken first. Their share in the collection is about 2.6%.
SMILES,TROY NFkB inh,TWEAK-Fn14 inh,CF NFkB block,LGR2 inh,EWS-Fli inh,KKLEB tox
C[C@@H]1CN([C@@H](C)CO)C(=O)c2cc(NS(=O)(=O)c3ccc(Cl)cc3)ccc2O[C@H]1CN(C)S(=O)(=O)c1cccs1,nt,nt,nt,-8,2,nt
ClC1=C(Cl)C(Cl)=C(Cl)C1=C/C=C/c1ccccc1,-4,23,91*,2,42,-94*
CCCCCCn1c2c(c(=N)c3c1CCC3)CCC2,59*,28,32,22,nt,-44
O=C(Nc1ccc2c(c1)OCCO2)c1ccccc1F,8,53*,-14,nt,nt,-6
COc1ccc(S(=O)(=O)NC(C)C(=O)Nc2ccc3c(c2)OCCO3)cc1OC (stereo unspecified),8,75*,10,9,-2,6
COc1ccc(S(=O)(=O)N(C)C[C@H]2OCCCC[C@H](C)Oc3ccc(NC(=O)CCC(F)(F)F)cc3C(=O)N([C@H](C)CO)C[C@H]2C)cc1,nt,nt,nt,-3,7,nt
C[C@H]1CN([C@@H](C)CO)S(=O)(=O)c2ccc(C3=CCCCC3)cc2O[C@H]1CN(C)C(=O)Cc1ccccc1,nt,nt,nt,1,18,nt
CCCCCC(O)CCCC(=O)O (stereo unspecified),1,-11,-13,-9,-11,10
O=C(C[C@@H]1C[C@@H]2c3cc(NC(=O)NC4CCCC4)ccc3O[C@@H]2[C@H](CO)O1)NCc1ccccn1,nt,nt,nt,22,-7,nt
Fc1ccc2[nH]c3c(N4CCc5ccccc5C4)ncnc3c2c1,18,58*,-15,16,13,-1
Cc1cc(C(=O)COC(=O)c2ccccc2O)c(C)n1Cc1cccs1,64*,102*,13,nt,nt,-44
COc1cccc(N2CCN(c3ncnc4c3cnn4-c3ccc(C)cc3C)CC2)c1,80*,106*,80*,?,48,-83*
Cc1ccc(-n2c(Cl)c(Cl)nc(Cl)c2=O)cc1,63*,102*,88*,nt,nt,-94*
Cc1c(C(=O)NC2=NCCS2)oc2ccccc12,-14,57*,-14,nt,-17,10
CN1CCN(CCCNC(=O)c2ccc(/C=C3/Sc4ccccc4N(Cc4cccc(Cl)c4)C3=O)cc2)CC1,52*,-31,14,?,45,-20
Cc1cccc(NC(=O)CSc2cc(C(=O)c3nccn3C)c3ccccc3n2)c1,4,-5,40,0,-16,-54*
C[C@H]1CN([C@@H](C)CO)C(=O)c2c(c3ccccc3n2C)-c2ccccc2CO[C@@H]1CN(C)C(=O)c1ccc(F)cc1,nt,nt,nt,-1,8,nt
Cc1cc2nnc(SCC(=O)NCc3ccco3)n2c2ccccc12,1,7,-3,2,51*,-6
COc1ccc(C#Cc2ccc3c(c2)[C@H]2[C@H](CCN2C(=O)c2ccccn2)[C@@H](CO)N3)cc1,nt,nt,nt,-20,nt,nt
Cn1nc(-c2ccc(Cl)cc2)c2cc(C(=O)N3CCN(c4ccccn4)CC3)sc21,52*,79*,-64,nt,nt,7
CC(C)CCNC(=O)C(c1ccc(O)cc1)N(Cc1cccs1)C(=O)C1COc2ccccc2O1 (stereo unspecified),28,55*,5,?,3,-3
Cc1cc(C)nc(N(C#N)CC(=O)c2ccccc2)n1,-7,9,29,1,nt,10
Cc1cccn2cc(-c3ccc(NC(=O)Cc4ccccc4)cc3)nc12,89*,-24,-21,-20,-6,12
COc1ccccc1C=NNC(=O)NN=Cc1ccccc1OC,-12,3,-14,-29,-23,-23
COCCCNC(=O)/C=C1\Sc2ccccc2N(Cc2ccccc2F)C1=O,-29,103*,-4,-46,-37,2
SMILES,TROY NFkB inh,TWEAK-Fn14 inh,CF NFkB block,LGR2 inh,EWS-Fli inh,KKLEB tox
CCOC(=O)/C(=C\c1ccc(OC(F)F)cc1)C1=Nn2c(nnc2-c2ccc(Cl)cc2)SC1,90*,105*,88*,nt,nt,-90*
C[C@@H]1CCCCO[C@@H](CN(C)C(=O)Nc2ccccc2)[C@H](C)CN([C@H](C)CO)C(=O)c2cc(NS(=O)(=O)c3cccs3)ccc2O1,nt,nt,nt,2,0,nt
CCN1CCN(Cc2ccc(NC(=O)c3cc(NC(=O)c4cc(-c5ccc(OC)cc5)n[nH]4)cc(OC)c3)cc2C(F)(F)F)CC1,-15,-97,14,2,51*,-10
c1ccc(-c2noc(-c3ccccc3-c3ccccc3)n2)cc1,-36,7,-12,-1,nt,-3
COC(=O)[C@]1(C)CCC[C@@]2(C)C3CC[C@@]4(C)C[C@]3(CCC21)CC(=O)N4C (stereo partly specified),-11,6,23,nt,0,-18
COC(=O)C1=C(C(=O)OC)[C@@H]2N(C)c3ccc(OC)cc3[C@@]23C[C@@H](C(=O)OC)N(C(=O)c2cccs2)C3=N1,6,30,54*,nt,nt,0
CC(=O)Nc1ccc(-c2ccnc3c2CC(C(=O)NCc2cccc(Cl)c2)O3)cc1 (stereo unspecified),-12,-1,22,nt,70*,-29
CC1CC(C)CN(C(=O)c2ccc(NC(=O)c3ccc(=O)[nH]c3)cc2)C1 (stereo unspecified),-5,-8,5,-2,2,-6
CCOc1cc(C2NN=C(c3ccc(C)cc3)S2)ccc1O (stereo unspecified),-65,-39,-31,20,nt,1
Cc1ccc(C(=O)CC(=O)c2ccccc2C)c(O)c1,5,15,-14,-10,6,9
Cc1ccc(-c2ccc3c(c2)O[C@H](CN(C)C(=O)C2CCC2)[C@H](C)CN([C@@H](C)CO)S3(=O)=O)cc1,nt,nt,nt,21,-2,nt
COc1ccc(-c2c(-c3ccccc3)c(C(=O)C(=O)NCCCN(C)C)n3ccc4cc(OC)c(OC)cc4c23)cc1OC,-31,-46,-2,-6,86*,-3
O=C(C[C@H]1CC[C@H]2[C@@H](COC[C@H](O)CN2C(=O)Nc2ccc(F)cc2)O1)NC1CCC1,nt,nt,nt,-6,nt,nt
O=C(C[C@@H]1CC[C@@H]2[C@H](COC[C@@H](O)CN2C(=O)Nc2ccc(F)cc2)O1)NCCc1ccncc1,nt,nt,nt,12,2,nt
COc1ccc(C2=Nn3c(nnc3-c3ccccc3F)SC2)cc1OCC1CC1,51*,13,38,-2,56*,-44
Cc1[nH]n(C(N)=S)c(=O)c1N=Nc1cccc([N+](=O)[O-])c1C,-33,-35,-13,nt,nt,9
CCn1nc(C)cc1-c1nnc(SCC(=O)Nc2ccccc2)n1CCCOC,-4,7,0,nt,0,3
C[C@@H]1CN([C@@H](C)CO)C(=O)c2cc(C3=CCCC3)cnc2O[C@@H]1CN(C)C(=O)Nc1ccc(C(F)(F)F)cc1,nt,nt,nt,3,8,nt
O=C(Nc1ccccc1Oc1ccccc1)c1cc([N+](=O)[O-])ccc1Cl,-17,54*,-13,15,nt,-23
CCCNC(=O)C[C@@H]1CC[C@@H]2[C@@H](COc3ccc(NC(=O)CC)cc3C(=O)N2C)O1,nt,nt,nt,6,-2,nt
CCCCOc1ccc(Br)cc1/C(C)=N/NC1=NCCN1,31,51*,34,nt,nt,-18
CC(C)c1ccc(NC(=S)Nc2ccc3cn[nH]c3c2)cc1,53*,-2,25,-3,-53,1
